The campaign covered roughly 330,000 compounds. About 7,300 (2.2%) were called active. This is one part of a sample in which actives are shown more often than they occur.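 Rule for the calls: active = inhibition of at least 40%; inactive = the rest.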
Assay: growth inhibition of tim10-1 ts yeast – luminescence, uHTS, primary screen (AID 463190);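 note: mutant grown at 25 °C; 0% = DMSO wells with yeast and 100% = wells holding no yeast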
Settings: S. cerevisiae tim10-1 ts strain growth, BacTiter-Glo, 24 h; at 20 µM; hits give high values

SMILES	inhibition
CCCCn1c(=S)[nH]c2cc(S(=O)(=O)N3CCCCC3)ccc21	19.1% (inactive)
CN(C(=O)COC(=O)CNC(=O)C12CC3CC(CC(C3)C1)C2)c1ccccc1	4.63% (inactive)
Cc1[nH]c(=O)c(C(=O)/C=C/c2ccccc2)c2c1CCCC2	46.1% (active)
CCOC(=O)c1nnn(-c2nonc2OC)c1-c1ccccc1	15.2% (inactive)
O=C(Nc1ccc2cn[nH]c2c1)c1ccc(S(=O)(=O)N2CCOCC2)cc1	-2.72% (inactive)
Cc1cc(Nc2ccccc2)n(C(=O)c2ccc(N)cc2)n1	50.1% (active)
N/C(=N\OC(=O)Cc1ccccc1[N+](=O)[O-])c1ccc(Br)cc1	57% (active)
Cc1ccc(C)c(N2CCN(C(=O)CCCCn3c(=O)[nH]c4ccccc4c3=O)CC2)c1	40.7% (active)
CCOC(=O)C1=C(C)c2ccccc2OC1C(=O)OCC (centres undefined)	9.8% (inactive)
CC(C)c1nccn1S(=O)(=O)c1cc([N+](=O)[O-])ccc1Cl	43.6% (active)
COc1ccc(CN2CC[C@H]3C=CC[C@@H](C(=O)N4CCOCC4)[C@H]3C2=O)cc1OC	6.76% (inactive)
COc1ccc(N2CCN(C(=O)c3ccc4c(Cl)c5c(nc4c3)CCCC5)CC2)cc1	-0.417% (inactive)
C=CCNC(=S)N1CCN(CCN=Cc2c(C)[nH]n(-c3ccc([N+](=O)[O-])cc3)c2=O)CC1	43.4% (active)
CC(=O)NCCNC(=O)c1cc(-c2cccc3ccccc23)nc2ccccc12	3.15% (inactive)
COc1ccccc1-n1ccnc1SCC(=O)NC(C)(C)C	4.37% (inactive)
COc1ccc(N2CCN(C(=O)/C(C#N)=C/c3ccccc3)CC2)cc1	18.8% (inactive)
CC(C)c1cc(CN2CCOCC2)cc(C(C)C)c1O	-5.76% (inactive)
Cc1ncc([N+](=O)[O-])n1CCOC(=O)c1ccc(Br)cc1	4.67% (inactive)
Cc1cc(/C=C(/C#N)C(=O)Nc2ccc(Cl)cc2)c(C)n1-c1cccnc1	20.6% (inactive)
Cc1ccc2nc(N(CCN(C)C)C(=O)C3=COCCO3)sc2c1	44.8% (active)
Cc1ccc(N2CC(C(=O)N3CCC4(CC3)CC(=O)c3ccccc3O4)CC2=O)cc1C (centres undefined)	1.3% (inactive)
N/C(=N\OC(=O)CCc1ccccc1)c1ccc(Cl)cc1	65.2% (active)
CC(=O)c1cccc(NC(=O)C2COc3ccccc3O2)c1 (centres undefined)	6.4% (inactive)

SMILES	inhibition
C/C(=N\NC(=O)c1cc2c(s1)CCC(C)C2)c1cccnc1 (centres undefined)	39.6% (inactive)
Cn1nnnc1SCC(=O)NNC(=O)c1ccc(Br)cc1	0.63% (inactive)
O=C(CS(=O)(=O)c1ccccc1)Nc1ccc(S(=O)(=O)Nc2ccccn2)cc1	0.086% (inactive)
CC(=NCc1ccc2c(c1)OCO2)C1=C(O)c2ccccc2C1=O	61.2% (active)
COc1ccccc1-n1c(=S)[nH]c2c(sc(=S)n2-c2ccc(C)cc2C)c1=O	8.48% (inactive)
COc1ccc2nc(NC(=O)NC3CCCCC3)sc2c1	21.2% (inactive)
CN(C)C(=O)c1ccc2c(c1)C1C3CCC(C3)C1C(c1ccccc1)N2 (centres undefined)	46% (active)
CCCCCCCCCCCCCCCC(=O)OC/C=C(C)/C=C/C=C(C)/C=C/C1=C(C)CCCC1(C)C	40.7% (active)
CCC(C)NCCOCCOc1ccc(Br)cc1C (centres undefined)	-4.38% (inactive)
NC(=O)c1ccc(Nc2ccc3nonc3c2[N+](=O)[O-])cc1	-0.57% (inactive)
Cc1ccc(Cl)cc1NC(=O)C1CCCN(c2cnccn2)C1 (centres undefined)	12.5% (inactive)
CC(C)(C)Nc1nc(-c2ccccn2)nc2ccccc12	-7.74% (inactive)
CCN1C(=O)[C@@H]2[C@@H](c3ccc(-c4cccc(Cl)c4)cc3)N3CCC[C@@]3(C(=O)OC)[C@@H]2C1=O	30.1% (inactive)
CCOC(=O)c1ccc(N2C(=O)CC(N3CCC(C(=O)OCC)CC3)C2=O)cc1 (centres undefined)	43.8% (active)
Cc1cc(C)nc(SCC(=O)c2ccc(Cl)cc2)n1	7.83% (inactive)
Cc1cc(N2C(=O)c3ccc(C(=O)NCc4ccccc4)cc3C2=O)no1	11.1% (inactive)
CCOC(=O)C1Nc2ccc(C(F)(F)F)cc2C2C=CCC12 (centres undefined)	26.6% (inactive)
Cc1cccc(NC(=S)Nc2ccc3cn[nH]c3c2)c1	15.4% (inactive)
CCOC(=O)N/N=C/c1cccnc1	5.36% (inactive)
CCc1cc(C(=O)Nc2nnc(C3CC3)s2)sc1C	14.7% (inactive)
O=C(O)C1CCCN1S(=O)(=O)c1ccc(Br)cc1 (centres undefined)	-5.99% (inactive)
O=C(CN(C(=O)c1csnn1)c1cccc(Cl)c1)NC1CCCC1	17.6% (inactive)
S=c1[nH]nc(-c2ccncc2)n1/N=C/c1ccccc1Cl	13.5% (inactive)

SMILES	inhibition
O=C(OCC(=O)N1CCN(c2ccccc2)CC1)c1ccc([N+](=O)[O-])s1	11.9% (inactive)
COc1cc(C=NNC(=O)c2cccnc2)ccc1OC(=O)c1ccccc1F	4.11% (inactive)
CCc1nc2sc(C(=O)O)c(N)c2c2c1CCCC2	-71.8% (inactive)
Cc1nc(N2CCCCC2)sc1C=O	-8.24% (inactive)
Cc1occc1-c1nnc(SCC(=O)NC2(C#N)CCCC2)n1C	-2.1% (inactive)
CCCCn1c(N)c(N(CCC(C)C)C(=O)COC(=O)c2ccc(CC)cc2)c(=O)[nH]c1=O	9.31% (inactive)
O=C(CCCN1C(=O)/C(=C/c2ccccc2)SC1=S)Nc1ccc(O)cc1	40.5% (active)
CCC1(CC)Cc2ccccc2-c2nc3ccccc3c(=O)n21	16.4% (inactive)
O=C(NCCc1ccccc1)Oc1ccc(Cl)cc1	13.9% (inactive)
C#CCOCCOCCOCCNc1nc(N2CCN(C(=O)[C@H](CO)n3cc([C@@H](N)C(C)C)nn3)CC2)nc(N2CCN(C(=O)[C@H](CCC(=O)O)n3cc([C@@H](N)[C@H](C)CC)nn3)CC2)n1	9.15% (inactive)
CC(C)c1ccc(NC2CCCN(C(=O)c3ccncc3)C2)cc1 (centres undefined)	8.48% (inactive)
CCOC(=O)Cc1csc(SCC(=O)NC(C)C23CC4CC(CC(C4)C2)C3)n1 (centres undefined)	43.5% (active)
COc1ccc(N2CCN(C(=O)CCSCc3ccccc3F)CC2)cc1	40.2% (active)
S=c1nc(C23CC4CC(CC(C4)C2)C3)nc2sccn12	-12.4% (inactive)
Cc1nc(/N=C(\N)NC(=O)NC2CCCCC2)nc2ccccc12	-11.5% (inactive)
Cn1c(=O)[nH]c(=O)c2c1nc(N1CCN(C(c3ccccc3)c3ccccc3)CC1)n2CCO	10.4% (inactive)
COc1ccccc1C(=O)NCC(=O)NCCSc1ccc(Br)cc1	12.5% (inactive)
COc1ccc(-c2nc3ccccc3c(=O)n2CCc2ccc(O)cc2)cc1	25.8% (inactive)
CCNC(=S)Nc1ccc(OC(F)(F)F)cc1	14.5% (inactive)
Cc1ccc(S(=O)(=O)N(Cc2cccc([N+](=O)[O-])c2)C(=O)N2CCN(C)CC2)cc1	26.5% (inactive)
COc1ccc(-c2oc3ncn(Cc4ccco4)c(=N)c3c2-c2ccc(OC)cc2)cc1	41.7% (active)
O=C(CCNC(=O)c1ccc(Br)cc1)NCCCc1ccccc1	7.38% (inactive)
CCOC(=O)NC(=O)/C(C#N)=C\c1ccccc1	2.89% (inactive)

SMILES	inhibition
CNC(=O)C1CC(=O)N(Cc2ccc3c(c2)OCO3)C(=Nc2ccc(F)cc2)S1 (centres undefined)	-3.7% (inactive)
Cc1ccc(S(=O)(=O)NC2CCCCCC2)cc1	21.3% (inactive)
Cc1cc(C)nc(SCC(=O)N(C)C)n1	9.12% (inactive)
CCOC(=O)/C=C/CN(C(=O)OC(C)(C)C)S(=O)(=O)N1CC=CC1	17.9% (inactive)
CCOC(=O)c1[nH]c2c(c1-c1ccccc1)C(=O)CC(c1ccc(Cl)cc1)C2 (centres undefined)	11.7% (inactive)
C/C(=N\Nc1ccc([N+](=O)[O-])cc1)c1ccc(-n2nncc2C(C)(C)C)cc1	-1.51% (inactive)
COc1ccccc1C(=O)NCC(=O)OCC(=O)NNC(=O)c1ccc(Br)cc1	-10.1% (inactive)
COc1ccc(C(=O)NCC(=O)N/N=C/c2ccc([N+](=O)[O-])s2)cc1OC	16.7% (inactive)
Cc1ccc(-c2cc(C(=O)N3CCc4ccccc4C3)no2)cc1	18.4% (inactive)
COC(=O)c1c(C)[nH]c(C(=O)/C=C/c2ccc(Cl)cc2)c1C	5.77% (inactive)
O=C1COc2ccc(NC(=O)N3CCN(c4ccc(F)cc4)CC3)cc2N1	-1.3% (inactive)
O=C(CN1CCN(c2ncc(C(F)(F)F)cc2Cl)CC1)Nc1ccc2c(c1)OCO2	28.8% (inactive)
Cc1oc2cc(Br)c(O)c(Br)c2c1C(=O)c1ccccc1	41.8% (active)
COc1ccc(CCNC(=O)c2ccc(CS(=O)(=O)c3ccc(Br)cc3)o2)cc1OC	24.5% (inactive)
Cc1[nH]c2ccccc2c1C(=O)COC(=O)c1c(-c2ccccc2)noc1C	52.3% (active)
COC(=O)c1cc(S(=O)(=O)NCC2CCN(Cc3ccc(Cl)cc3)CC2)cn1C	-24.4% (inactive)
CCC(=O)c1cn(CCOc2ccccc2OC)c2ccccc12	4.25% (inactive)
CCc1ccc(S(=O)(=O)Nc2ccc(C)c(NS(C)(=O)=O)c2)cc1	-0.664% (inactive)
CN(C)CCNc1ccc(-c2n[nH]c(=O)c3ccccc23)cc1[N+](=O)[O-]	1.37% (inactive)
Cc1ccc(C(=O)NNC(=O)CSc2nnc3ccccn23)cc1	4.3% (inactive)
